Measured potencies and affinities stand elsewhere. The source made the active and inactive calls. How the calls were made is not given here.
experiment: mammalian cell cytotoxicity, dose response, cytotoxicity control, plate reader, cherry-pick samples (AID 504397); conditions: plate reader viability; series mostly up to 35 µM

| Compound | outcome |
| --- | --- |
| CN(C)S(=O)(=O)c1ccc(NC(=O)/C=C/c2ccccc2Cl)cc1 | inactive |
| CN(C)CCN(C(=O)c1ccc2ccccc2c1)c1nc2ccc(Br)cc2s1 | inactive |
| CCn1cc(/C=C(\NC(=O)c2ccccc2Cl)C(=O)N2CCOCC2)c2ccccc21 | inactive |
| CCCCNC(=S)N=Nc1c(O)n(Cc2ccccc2)c2ccccc12 | inactive |
| CS(=O)(=O)c1ccc(C(=O)OCC(=O)N(CCc2ccccc2)Cc2ccccc2)cc1 | inactive |
| O=C(Nc1ccc(Cl)c([N+](=O)[O-])c1)C(Sc1ccccc1)c1ccccc1 (stereo unspecified) | inactive |
| Cc1cccc(-c2nnc(SCc3ccc(C#N)cc3)n2Cc2ccco2)c1 | inactive |
| Cc1ccc(NC(=O)CCc2ccc(S(=O)(=O)NC3CCCCC3)cc2)cc1 | inactive |
| Nc1nnnn1/N=C/c1ccccc1OCc1ccc(Cl)cc1Cl | inactive |
| CN(C(=O)COC(=O)c1cn(-c2ccccc2)nc1-c1ccccc1)C1CCS(=O)(=O)C1 (stereo unspecified) | inactive |
| O=C(Nc1sc2c(c1C(=O)c1ccc(Cl)cc1)CCCC2)c1cccnc1 | inactive |
| COC(=O)C1CCCN1S(=O)(=O)c1ccc2ccccc2c1 (stereo unspecified) | inactive |
| O=C(Nc1ccc2c(c1)CCC2)c1ccccc1Br | inactive |
| Cc1ccc(N=Cc2c(O)n(C)c(=O)n(C)c2=O)nc1 | inactive |
| COc1cccc(/C=N/NC(=O)c2nnn(-c3nonc3N)c2C(C)C)c1OCc1ccc(F)cc1 | inactive |
| CCn1cc(/C=C(\NC(=O)c2ccccc2F)C(=O)N2CCCC2)c2ccccc21 | inactive |

| Compound | outcome |
| --- | --- |
| CCOC(=O)[C@@H]1[C@H]2COc3ccc(Br)cc3[C@@H]2N2C(=O)N(c3cccc(Cl)c3)C(=O)[C@]12C | inactive |
| CCOc1ccc(-n2c(SCc3ccc([N+](=O)[O-])cc3)nnc2-c2ccc(OC)cc2)cc1 | inactive |
| COc1ccc(CN2CCN(C(c3ccc(F)cc3)c3ccc(F)cc3)CC2)c(OC)c1OC | inactive |
| O=C(COC(=O)c1ccccc1Cc1ccccc1)NC1CCS(=O)(=O)C1 (stereo unspecified) | inactive |
| CCn1nnnc1SCC(=O)Nc1nc(C)c(C)s1 | inactive |
| CC(C)c1c(C(=O)N/N=C/c2cccc3ccccc23)nnn1-c1nonc1N | inactive |
| CCn1cc(/C=C(\NC(=O)c2ccccc2)C(=O)N2CCOCC2)c2ccccc21 | inactive |
| CCOC(=O)c1cc(-c2ccccc2)sc1NC(=O)C(C)Sc1nnnn1C (stereo unspecified) | inactive |
| Nc1nonc1-n1nnc(C(=O)N/N=C/c2ccoc2)c1CSc1ccccc1 | inactive |
| COc1ccc(C2Nc3ccccc3C(=O)N2Cc2ccccc2)cc1COc1ccccn1 (stereo unspecified) | inactive |
| COc1cccc(-c2c(C(=O)N/N=C/c3sccc3C)nnn2-c2nonc2N)c1 | inactive |
| Cc1cccc(Nc2ccccc2C(=O)OCC(=O)N(C)C2CCS(=O)(=O)C2)c1C (stereo unspecified) | inactive |
| COc1ccccc1N1CCN(c2ncc(C(=O)N3CCN(c4cccc(Cl)c4)CC3)c3ccccc23)CC1 | inactive |
| CCOc1ccc(N(Cc2ccc(OC)cc2)C(=O)c2ccco2)cc1 | inactive |
| CN(C)CCN(C(=O)c1ccc2ccccc2c1)c1nc2ccc(F)cc2s1 | inactive |
